biological target: PQLC1; assay: pooled miR-30 sensor sort-seq; sequence = guide strand; settings: shRNA
Also: reference of the scale not given here.

Row | Sequence | sensor-assay potency score (higher = more potent)
1 | TGCACGTAGTCCGAGAAGCTGC | -1.19
2 | TCTGCAGCTGTAAAGGAGCGGC | -0.795
3 | TTGATGCTCATGCCCTCCGTGG | -1.49
4 | TAGGTGGAGAAGCCGTCGGCGT | -1.4
5 | AAGTCCAGGAAGGACCGCCTGG | -1.26
6 | TTGACTTCTTCATCCTTGCTAT | 0.0479
7 | AACCTTGACTTCTTCATCCTTG | 0.292
8 | TCGAAGTCCAGGAAGGACCGCC | -0.0699
9 | TAGTCCGAGAAGCTGCTCCACT | -0.969
10 | ATGAGCACCATCTTGATGCTCA | -0.811
11 | TTGAGCTCGTTGGCCACACGGA | -0.78

biological target: PRADC1; assay: as above; settings: shRNA

Row | Sequence | sensor-assay potency score (higher = more potent)
12 | ATCATCTCCACGTAGAAGCTGT | -0.485
13 | AAAGATACCACCAAAGTCCTTG | 0.163
14 | TGAATCTGCTCATACCTTGTGT | -0.084
15 | TTTGTTTCGGGTTCTAGCCAGA | -0.698
16 | ATGCTGGTGACATTGACTGGGA | -1
17 | TCTTGTAGCATGAGACACCCTT | -0.0908
18 | TAAACCACTCCAACAACTGCTG | 0.158
19 | TTGTGTGAAAGATACCACCAAA | -1.24
20 | TTTTGTTTCGGGTTCTAGCCAG | -0.533
21 | TGGATGAAGAAACCGTTGCTGA | -1.26
22 | TCATGTAGCCGTCTCGGCCGAG | -1.06
23 | TAGCATGAGACACCCTTGGGGG | -0.696
